Data published in PubChem BioAssay (Tox21).
Values joined by “and” are separate entries in the source; they are usually repeats but may differ in a detail not shown here. Equal entries are not always repeated. Results filed as inconclusive are left out. Some compounds were tested as several samples or in several runs, with calls that do not always agree. Active and inactive are the calls of the source. Unless noted, calls come from the whole dose curve; as a rule, active = well fitted curve in the direction sought with a large enough effect in the repeat runs; inconclusive = weak or mixed curves; inactive = no such curve, though single readings can be large; an effect the other way counts as inactive or inconclusive.

How the values were obtained:
[1] = qHTS assay to identify small molecule agonists of the NFkB signaling pathway - cell viability counter screen (AID 1159515; calls by dose curve; note: nearly all actives have a fitted effect of over 55% in size; note: potency is the fitted concentration of half-maximal effect)
In short: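 5 hr compound treatment of NFkB-bla ME-180 cells (2,000/well, seeded overnight beforehand), followed by reporter substrate for 1.5 hr. CellTiter-Glo added afterward; luminescence after 30 min RT.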

[2] = target: Nuclear receptor ROR-gamma (Homo sapiens) (UniProt P51449); experiment: qHTS assay to identify small molecule antagonists of the retinoid-related orphan receptor gamma (ROR-gamma) signaling pathway (AID 1159521; note: nearly all actives have a fitted effect of over 50% in size; note: potency is the fitted concentration of half-maximal effect)
In short: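 Decreased RORE-driven luciferase luminescence indicates antagonism. Tet-on RORγ CHO cells received compound, then 1 uM final doxycycline 2 h later; signal read after 16 h incubation.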

[3] = qHTS assay to identify small molecule agonists of the AP-1 signaling pathway - cell viability counter screen (AID 1159525; calls by dose curve; note: nearly all actives have a fitted effect of over 55% in size; note: potency is the fitted concentration of half-maximal effect)
In short: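 Luminescent ATP readout (Cell Titer Glo, 30 min RT), normalised to DMSO and tetra n-octyl ammonium bromide controls. Cells were ME-180 AP-1-bla in 0.5% dialyzed FBS Opti-MEM, with a 5 h, 37 °C compound exposure.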

[4] = qHTS assay to identify small molecule agonists of the AP-1 signaling pathway (AID 1159526; calls by dose curve)
[5] = qHTS assay to identify small molecule agonists of the RXR signaling pathway - cell viability counter screen (AID 1159529); note: nearly all actives have a fitted effect of over 50% in size; note: potency is the fitted concentration of half-maximal effect
In short: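 In this parallel viability measure, GeneBLAzer RXR-alpha HEK 293T cells (2% charcoal-stripped FBS) were given a 5 hr preincubation, treated with compounds 16 hr at 37 C, and read by CellTiter-Glo luminescence.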

[6] = qHTS assay to identify small molecule antagonists of the retinoid acid receptor (RAR) signaling pathway - cell viability counter screen (AID 1159551); note: nearly all actives have a fitted effect of over 35% in size; note: potency is the fitted concentration of half-maximal effect
In short: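 Seed C3RL4 cells; next day add compound, then retinol to 1 uM final; incubate 6 h at 37 C; add CellTiter-Glo; read luminescence after 30 min at RT.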

[7] = qHTS assay to identify small molecule antagonists of the retinoic acid receptor (RAR) signaling pathway (AID 1159552; note: nearly all actives have a fitted effect of over 50% in size; note: potency is the fitted concentration of half-maximal effect)
In short: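 C3RL4 RARE-luc cells, overnight plating; retinol 1 uM final added right after compound; 6 hr 37 C; luciferase read at 30 min RT.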

[8] = qHTS assay to identify small molecule agonists of the retinoic acid receptor (RAR) signaling pathway (AID 1159553); note: potency is the fitted concentration of half-maximal effect
In short: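 Activation of retinol signaling was monitored via a RARE luciferase reporter in C3RL4 cells. After 6 hr compound treatment at 37 C, detection reagent was added for 30 min at room temperature before luminescence reading.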

[9] = target: Luciferin 4-monooxygenase (Photinus pyralis) (UniProt P08659); experiment: qHTS assay to identify small molecule inhibitors of firefly luciferase (AID 1224835); note: nearly all actives have a fitted effect of over 25% in size; note: potency is the fitted concentration of half-maximal effect
In short: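 Inhibition of purified Photinus luciferase is measured by luminescence. Substrate levels (D-luciferin, ATP) sit at their KM values. Each compound is tested in a concentration series.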

[10] = qHTS assay to identify small molecule antagonists of the retinoid-related orphan receptor gamma (ROR-gamma) signaling pathway - cell viability counter screen (AID 1159520); note: nearly all actives have a fitted effect of over 50% in size; note: potency is the fitted concentration of half-maximal effect
In short: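 Cytotoxicity was read from cellular ATP (CellTiter-Glo luminescence) after 16 hr at 37 C with 1 uM doxycycline induction. The inducer was added 2 hr after compound transfer to Tet-on ROR gamma CHO cells.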

[11] = qHTS assay to identify small molecule antagonists of the estrogen related receptor (ERR) signaling pathway from Tox21 library - cell viability counter screen (AID 1224834); note: nearly all actives have a fitted effect of over 30% in size; note: potency is the fitted concentration of half-maximal effect
In short: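 CellTiter-Fluor fluorescence measured; ERR cells; 17.5 h compound incubation at 37 C; 30 min reagent step.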

[12] = target: Retinoic acid receptor RXR-alpha (Homo sapiens) (UniProt P19793); experiment: qHTS assay to identify small molecule agonists of the RXR signaling pathway (AID 1159527; calls by dose curve; note: nearly all actives have a fitted effect of over 35% in size)
In short: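 16 hr incubation of compound-treated RXR-alpha-UAS-bla HEK 293T cells (2% charcoal-stripped FBS, 37 C) preceded a 2 hr room-temperature LiveBLAzer FRET substrate step and blue/green fluorescence measurement.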

[13] = qHTS assay to identify small molecule antagonists of the estrogen related receptor (ERR) signaling pathway - cell viability counter screen (AID 1224818);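 note: series mostly up to about 46 µM; viability measured after 17.5 h of compound exposure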
In short: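 In the same ERR cell assay, compound-treated wells (17.5 h, 37 C) were multiplexed with a fluorogenic viability reagent, CellTiter-Fluor, read after 30 min to flag cytotoxic substances.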

[14] = qHTS assay to identify small molecule agonists of the endoplasmic reticulum stress response signaling pathway (AID 1159516; active = well fitted activation curve with a large enough effect in the signal ratio in the repeat runs, not every such curve was filed as active; the % refers to the signal ratio)
In short: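 Reporter HeLa cells (ESRE-beta-lactamase) underwent 5 hr compound incubation at 37 C and 5% CO2 in quantitative HTS format. Detection followed 2 hr of FRET substrate loading at room temperature.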

[15] = qHTS assay to identify small molecule agonists of the endoplasmic reticulum stress response signaling pathway - cell viability counter screen (AID 1159517; calls by dose curve)
In short: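 Cells, HeLa ESRE-bla; density, 1,500/well; dosing, 5 hr at 37 C, 5% CO2; readout, CellTiter-Glo luminescence after 30 min RT.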

Measured: Potency

Luciferin 4-monooxygenase (Photinus pyralis), sequence (P08659 whole entry, looked up): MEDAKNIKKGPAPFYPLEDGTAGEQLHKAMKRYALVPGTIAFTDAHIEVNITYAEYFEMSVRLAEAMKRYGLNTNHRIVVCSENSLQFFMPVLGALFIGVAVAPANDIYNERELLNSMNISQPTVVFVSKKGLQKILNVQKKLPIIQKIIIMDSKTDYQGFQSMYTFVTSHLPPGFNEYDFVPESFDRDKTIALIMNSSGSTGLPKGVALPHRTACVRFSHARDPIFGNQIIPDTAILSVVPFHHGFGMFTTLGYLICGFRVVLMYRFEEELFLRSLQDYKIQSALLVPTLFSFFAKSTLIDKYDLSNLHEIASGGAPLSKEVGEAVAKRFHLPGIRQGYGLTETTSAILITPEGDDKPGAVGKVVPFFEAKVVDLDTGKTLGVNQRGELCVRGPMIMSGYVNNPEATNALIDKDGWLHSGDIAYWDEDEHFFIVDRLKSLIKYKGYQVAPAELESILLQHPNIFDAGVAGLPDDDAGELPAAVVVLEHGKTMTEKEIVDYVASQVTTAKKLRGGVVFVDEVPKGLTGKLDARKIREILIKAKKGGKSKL
Retinoic acid receptor RXR-alpha (Homo sapiens), sequence (P19793 whole entry, looked up): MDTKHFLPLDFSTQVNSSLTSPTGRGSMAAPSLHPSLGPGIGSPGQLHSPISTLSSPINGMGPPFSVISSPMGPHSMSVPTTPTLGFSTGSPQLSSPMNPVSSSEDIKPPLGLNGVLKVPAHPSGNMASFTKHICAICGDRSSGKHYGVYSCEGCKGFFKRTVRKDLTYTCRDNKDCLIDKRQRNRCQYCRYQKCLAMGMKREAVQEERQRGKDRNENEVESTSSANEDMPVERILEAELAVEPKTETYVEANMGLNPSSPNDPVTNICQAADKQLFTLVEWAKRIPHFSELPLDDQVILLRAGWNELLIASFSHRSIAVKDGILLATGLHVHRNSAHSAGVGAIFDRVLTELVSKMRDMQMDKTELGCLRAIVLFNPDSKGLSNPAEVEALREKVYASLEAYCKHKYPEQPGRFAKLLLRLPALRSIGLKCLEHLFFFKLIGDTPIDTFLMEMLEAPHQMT

Oc1c(Cl)c(Cl)cc(Cl)c1Cl
inactive: [1] | [3] | [4] | [6] | [8]
active: [2] 23.7 µM | [5] 7.55 µM | [7] 66.7 µM | [9] 87 µM

CCc1nn(C)c(C(=O)NCc2ccc(C(C)(C)C)cc2)c1Cl
inactive: [9]
active: [1] 54.9 µM | [10] 21.7 µM | [2] 0.545 µM | [5] 43.6 µM | [7] 27.3 µM | [11] 30.6 µM

CCC(C)(C)C(=O)OC1=C(c2ccc(Cl)cc2Cl)C(=O)OC12CCCCC2
active: [9] 31.7 µM
inactive: [1] | [2] | [3] | [12] | [5] | [6] | [7] | [11]

Cc1ccc(OP(=O)(Oc2ccccc2)Oc2ccccc2)cc1
inactive: [1] | [10] | [3] | [4] | [5] | [6] | [7] | [8] | [11] | [9]

C[C@@H]1O[C@@H](O[C@H]2C[C@@H](O)[C@]3(CO)[C@H]4[C@H](O)C[C@]5(C)[C@@H](C6=CC(=O)OC6)CC[C@]5(O)[C@@H]4CC[C@]3(O)C2)[C@H](O)[C@H](O)[C@H]1O
inactive: [10] | [4] | [6] | [7] | [13] | [9]
active: [1] 0.0261 µM | [11] 91.9 nM and 84.1 nM

COC12CC[C@@]3(C[C@@H]1C(C)(O)C(C)(C)C)[C@H]1Cc4ccc(O)c5c4[C@@]3(CCN1CC1CC1)[C@H]2O5 (some centres not stated)
inactive: [9]
active: [1] 54.6 µM | [10] 60.7 µM | [2] 54.1 µM | [5] 21.7 µM | [6] 60.7 µM | [7] 54.1 µM | [11] 27.1 µM

CCCCCCCCCCCCCN1CC(C)OC(C)C1 (configuration not stated)
inactive: [1] | [10] | [2] | [4] | [5] | [6] | [7] | [8] | [11] | [9]

Clc1ccc(C(c2ccc(Cl)cc2)C(Cl)(Cl)Cl)cc1
inactive: [6] | [11] | [9]
61.6 µM (active) and inactive: [10]
active: [1] 55.3 µM | [2] 61.6 µM | [3] 34.9 µM and 38.9 µM | [5] 22 µM and 30.9 µM and 23.9 µM

C=CC(=O)OCCCCOC(=O)C=C
inactive: [1] | [5] | [9]
active: [10] 19.3 µM | [11] 54.5 µM

Oc1c(Br)c(Br)c(Br)c(Br)c1Br
active: [2] 24.5 µM
inactive: [1] | [10] | [3] | [6]

C[C@]12CC[C@@H]3c4ccc(OC(=O)N(CCCl)CCCl)cc4CC[C@H]3[C@@H]1CC[C@@H]2O
inactive: [1] | [10] | [12] | [5] | [6] | [11] | [9]

CC(C)OC(=O)C(O)(c1ccc(Cl)cc1)c1ccc(Cl)cc1
inactive: [9]
active: [1] 49 µM | [10] 68.6 µM | [2] 54.5 µM | [3] 34.7 µM | [5] 38.9 µM | [7] 43.3 µM

CC1(c2ccc(Oc3ccccc3)cc2)OC(=O)N(Nc2ccccc2)C1=O (configuration not stated)
inactive: [1] | [9]
active: [10] 54.8 µM | [2] 6.15 µM | [7] 27.5 µM | [11] 27.5 µM

NNC(=O)c1ccccc1
inactive: [14] | [15] | [10] | [2] | [3] | [4] | [12] | [5] | [6] | [7] | [11] | [9]
active: [8] 1.77 µM

ClC(Cl)=C(Cl)Cl
inactive: [15] | [10] | [2] | [3] | [4] | [12] | [5] | [6] | [11] | [9]

ClCc1ccc(Cl)cc1Cl
inactive: [1] | [3] | [4] | [12] | [5] | [6] | [11] | [9]

N#CNC#N
inactive: [15] | [10] | [2] | [3] | [4] | [12] | [5] | [6] | [7] | [11] | [9]

COc1cc(N)c(Cl)cc1C(=O)NC1CN2CCC1CC2 (configuration not stated)
inactive: [15] | [10] | [2] | [3] | [4] | [12] | [5] | [6] | [11] | [9]

CCOC(=O)C1(c2ccccc2)CCN(CCC(C#N)(c2ccccc2)c2ccccc2)CC1
active: [2] 18.8 µM
inactive: [15] | [10] | [3] | [4] | [5] | [6] | [7] | [8] | [11] | [9]
